Measured values: PubChem BioAssay (NCI)
Compounds without any hit were thinned out: in the full panel of roughly 79,000, 15% have a hit. Rule as the data show it: active = growth inhibition above about 70%; inactive = the rest.

Legend:
[1] = NCI Yeast Anticancer Drug Screen. Data for the rad50 strain (AID 155);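 also: 0% = growth of vehicle-only cultures of the same strain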; conditions: S. cerevisiae rad50 strain growth inhibition; at 50.0 µM; hits give high values
Procedure, shortened: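 Inhibition values express reduced yeast growth in compound-treated cultures relative to vehicle-treated controls.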

[2] = NCI Yeast Anticancer Drug Screen. Data for the mec2-1 strain (AID 157); conditions: S. cerevisiae mec2-1 strain, at 50.0 µM, hits give high values
Procedure, shortened: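 Each compound was tested on mec2-1 yeast, a strain altered in DNA damage repair or cell cycle control. Growth inhibition is reported relative to vehicle.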

[3] = NCI Yeast Anticancer Drug Screen. Data for the sgs1 mgt1 strain (AID 161);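 also: 0% = growth of cultures given vehicle only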; conditions: S. cerevisiae sgs1 mgt1 strain, at 50.0 µM, hits give high values
Procedure, shortened: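 Genetically altered yeast, compound exposure, growth inhibition relative to vehicle.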

[4] = NCI Yeast Anticancer Drug Screen. Data for the cln2 rad14 strain (AID 165);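 also: 0% = growth equal to vehicle treated cultures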; conditions: S. cerevisiae cln2 rad14 strain, at 50.0 µM, hits give high values
Procedure, shortened: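 Test compounds were added to cln2 rad14 yeast cultures; inhibition of growth was then determined by comparison with vehicle treatment.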

[5] = NCI Yeast Anticancer Drug Screen. Data for the bub3 strain (AID 167); conditions: S. cerevisiae bub3 mutant strain, at 50.0 µM, hits give high values
Procedure, shortened: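 Steps: expose the mutant yeast strain to compound; grow alongside vehicle-treated cultures; measure growth; express inhibition against the vehicle cultures.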

[6] = NCI Yeast Anticancer Drug Screen. Data for the mlh1 rad18 strain (AID 175); conditions: S. cerevisiae mlh1 rad18 strain growth inhibition; at 50.0 µM; hits give high values
Procedure, shortened: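 Inhibition values reflect reduced growth of mutant yeast versus vehicle-treated controls following compound exposure; the mutations affect DNA damage repair.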

Measured: growth inhibition

OCC(O)C(O)C(O)C(c1ccc(Cl)cc1)c1ccc(Cl)cc1 (centres undefined)
inactive: [1] -16.4% | [2] 0.65% | [3] -23% | [4] 5.35% | [5] 2.25% | [6] 35%

CCCCSc1nc2c([nH]1)c(=O)n(C)c(=O)n2C
inactive: [1] -0.75% | [2] 2.8% | [3] 4.3% | [4] -34.5% | [5] 22.9% | [6] 1.5%

CCN(CC)CCNc1cccc(Cl)c1
inactive: [1] 60.1% | [2] 9.25% | [3] 34.4% | [4] 25.2% | [5] 29.1% | [6] 47.5%

CC/C(N)=N\OC(=O)c1ccccc1
inactive: [1] 14.3% | [2] -4.75% | [3] -4.45% | [4] -44.4% | [5] 2.8% | [6] -5%

O=C1c2ccccc2C(=O)N1C1CCCCC1
inactive: [1] 7.15% | [2] 35.9% | [3] 22.4% | [4] -4.25% | [5] 56.4% | [6] -16.6%

O=C(Nc1ccc(C(=O)O)cc1)Nc1cccc(F)c1
inactive: [1] 14.8% | [2] 8.35% | [3] 10.2% | [4] 14.6% | [5] 22.6% | [6] 13.8%

O=C1OC(c2cccc([N+](=O)[O-])c2)=N/C1=C\c1ccccc1
inactive: [1] 17.2% | [2] 12.1% | [3] 14.6% | [4] 18.4% | [5] 15.3% | [6] 24.6%

Nc1c(Cl)cc(Cl)cc1C(=O)O
inactive: [1] -5.05% | [2] -10.5% | [3] 0.35% | [4] -28.7% | [5] -11.2% | [6] -16.1%

CCCC(=O)OC1C(CO)OC(n2cc(F)c(=O)[nH]c2=O)C1F (centres undefined)
inactive: [1] -7.85% | [2] 6.4% | [3] -8.6% | [4] -15.7% | [5] 3.75% | [6] -17.8%

CCOc1cc(/C=N\NC(=S)N/N=C/c2ccc(O)c(OCC)c2)ccc1O
inactive: [1] -15.2% | [2] -0.75% | [3] -4.35% | [4] 1.55% | [5] -6.65% | [6] 29.9%

COc1ccc(C(=O)Oc2ccc(C)c(CC(Cl)(Cl)Cl)c2)cc1
inactive: [1] -6.1% | [2] -9.5% | [3] 6.75% | [4] -12.3% | [5] -6.35% | [6] -14.4%

O=C(O)CCCCCN1C(=O)c2cccc([N+](=O)[O-])c2C1=O
inactive: [1] 17.6% | [2] 10% | [3] 22.5% | [4] 19.2% | [5] 12.3% | [6] 12.7%

ClCCCOc1ccccc1
inactive: [1] 21.5% | [2] 23.2% | [3] 22.6% | [4] 8.55% | [5] -5.25% | [6] 11.6%

CC(C)=C1CC(C)(C)N=C1CCN1CCOCC1
inactive: [1] -12.3% | [2] -20.6% | [3] -12.5% | [4] -6% | [5] -11.3% | [6] -24.6%

CCCC(/C=N/Nc1ccc([N+](=O)[O-])cc1[N+](=O)[O-])=C\c1ccccc1
inactive: [1] -12.1% | [2] -29.2% | [3] 10.6% | [4] -22.9% | [5] 27.1% | [6] -50%

CON
inactive: [1] -16.2% | [2] -5.35% | [3] 2.4% | [4] -13.1% | [5] 0.3% | [6] -12.2%

Nc1nc(Cl)cc(NCC(O)CO)n1 (centres undefined)
inactive: [1] 7.55% | [2] 2.35% | [3] -1.45% | [4] 6.65% | [5] -0.25% | [6] -2.55%

Cc1cccc(C(=O)c2ccccc2Cc2cccc3ccccc23)c1C
inactive: [1] 5.1% | [2] -6.8% | [3] 7.2% | [4] -6.45% | [5] 9.5% | [6] -15.5%

O=C1CSC(c2cccs2)N1c1nncs1 (centres undefined)
inactive: [1] 27.4% | [2] -14.8% | [3] 19.3% | [4] 14.6% | [5] 11.6% | [6] 21.6%

CCCCCCN(C(=O)Oc1ccccc1)C(C#N)c1ccccc1 (centres undefined)
inactive: [1] 0.1% | [2] 5.55% | [3] -16.8% | [4] -14.7% | [5] 1.75% | [6] -20.2%

NNC(=O)CC(=O)Nc1ccc(S(=O)(=O)c2ccc(NC(=O)CC(=O)NN)cc2)cc1
inactive: [1] 16.6% | [2] 12.7% | [3] 18.6% | [4] 30.1% | [5] 25.4% | [6] -1%

Cn1c(=O)ccc2c1nc1ccccc1[n+]2[O-]
inactive: [1] -6.25% | [2] 4.65% | [3] -6.7% | [4] -30.8% | [5] 4.75% | [6] -11.8%

CCCCNc1nc(SC)nc2nc[nH]c12
inactive: [1] -9.35% | [2] -9.65% | [3] -41.1% | [4] -21.2% | [5] -26.4% | [6] -3.9%

COCCOC(=O)c1ccc(C(N)=NC2CCCCC2)cc1
inactive: [1] -1.2% | [2] 4.25% | [3] 3.9% | [4] 0.95% | [5] 8.65% | [6] -0.7%

Cc1cc(C)c(OC(=O)c2ccc(C(=O)Oc3c(C)cc(C)cc3C)cc2)c(C)c1
inactive: [1] 13.8% | [2] -1.65% | [3] -4.85% | [4] 0.25% | [5] -1.6% | [6] 14.9%

C=CC(C)(C)c1c2c(c(O)c3c(=O)c4ccc(O)c(O)c4oc13)C=CC(C)(C)O2
inactive: [1] -12.2% | [2] -12% | [3] 3.35% | [4] -5.2% | [5] -7.7% | [6] -4.05%

CCOC(=O)/C(C#N)=C/c1ccc(C)o1
inactive: [1] 19.1% | [2] 3.1% | [3] 27.4% | [4] 33% | [5] 31.1% | [6] 35%

O=C1c2ccccc2C(O)(c2ccc(O)cc2)c2ccccc21
inactive: [1] -3.25% | [2] 0.1% | [3] -0.95% | [4] -0.3% | [5] 6.1% | [6] 6.2%

Nc1[nH]c(=O)nc2nc(I)[nH]c12
inactive: [1] 5.05% | [2] 2.75% | [3] 22.7% | [4] -17.2% | [5] 22.9% | [6] 3.35%

CC1=C(C(=O)OCCO[N+](=O)[O-])C(c2ccccc2C(F)(F)F)C(C(=O)OC(C)C)=C(C)N1 (centres undefined)
inactive: [1] 45.5% | [2] 17.4% | [3] 32.9% | [4] 53% | [5] 30% | [6] -27.1%

Cc1ccc(NC(=O)CC(=O)n2nc(-c3ccccc3)c(N=Nc3ccc(Cl)cc3)c2-c2ccccc2)cc1
inactive: [1] 9.95% | [2] 4% | [3] 13.9% | [4] 22.7% | [5] 46% | [6] 37.7%

Cc1ccc(C(CS(=O)(=O)c2ccc(C)cc2)c2ccccc2)cc1 (centres undefined)
inactive: [1] 0.5% | [2] 6.15% | [3] -7.8% | [4] -20.1% | [5] 1.7% | [6] -19.9%

CCOC(=O)c1c(-c2ccc(OC)cc2)c(C#N)c(=S)n(C2OC(CO)C(O)C(O)C2O)c1C (centres undefined)
inactive: [1] 17.7% | [2] -9.5% | [3] 3.05% | [4] 6.3% | [5] 22.4% | [6] 10.1%

CSc1nc2c(nc(N)n2C2OCC(O)C(O)C2O)c(=O)[nH]1 (centres undefined)
inactive: [1] -19.2% | [2] -5.2% | [3] -12.5% | [4] -15% | [5] -5.65% | [6] -29.2%

O=C1CC2(CCCCC2)CC(=O)N1
inactive: [1] -6.25% | [2] -5.05% | [3] 8.3% | [4] -34.6% | [5] 6.9% | [6] -2.35%

CC(C)N1CN(C(C(=O)N[C@@H]2C(=O)N3C2SC(C)(C)C3C(=O)O)c2ccccc2)CSC1=S (some centres undefined)
inactive: [1] 48.8% | [2] -15.4% | [3] 3.85% | [4] -7.95% | [5] -9.85% | [6] -11.2%

Cc1[nH]c(=O)[nH]c1C(=O)c1ccc(-n2ccnc2)cc1
inactive: [1] -1.45% | [2] -9.75% | [3] 16.1% | [4] 16.2% | [5] 5.25% | [6] -9.15%

C1CC[N+]2(CC1)CCCCC2
inactive: [1] 0.1% | [2] 9.4% | [3] -0.55% | [4] 14.2% | [5] 23.1% | [6] -0.45%

C=C(c1ccccc1)c1cccc2ccccc12
inactive: [1] -2.45% | [2] 3.45% | [3] -4.9% | [4] 19.9% | [5] -11.7% | [6] 6.55%
